# This is a sample that favours compounds with a hit; in the whole collection about 0.72% have one here.
# CtBP-E1A blk: qHTS Assay for Inhibitors of the CtBP/E1A Interaction; CtBP / adenovirus E1A interaction (AlphaScreen); AlphaScreen GST-E1A/His-CtBP binding, 1536-well; stronger effect = lower value; activity change, % (no concentration beside the values); 0.49% of 340,000 active; in the data active = activity change below about -65%; inconclusive = mostly about -30% to -63%
#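 GST-E1A and His-tagged CtBP (125 nM each as 5X stock) were preincubated with pin-transferred compound for 2 h at 37 °C in the dark, then glutathione donor and nickel acceptor beads were added for 1 h before AlphaScreen reading.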
# RGS4 inhibitor: Inhibitors of Regulator of G Protein Signaling (RGS) 4: qHTS. Transcreener GDP fluorescence polarization, RGS4-accelerated GTP hydrolysis. Potency, µM (top dose mostly 114 µM), actives largely listed as inhibitors. 0.039% of 390,000 active. AID 504845, 2011; note: nearly all actives have a fitted effect of over 75% in size
#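 MLSMR compounds (23 nl, pin-transferred) preincubated 10 min at room temperature with a 500nM (2x) first reagent, then RGS4 at 900nM (2x) plus Transcreener GDP mix added; fluorescence polarization (620/688 nm) read before and after 90 min at 30 °C.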
# PI4K2A inh: qHTS for small molecular inhibitors of PI4K2A. Phosphatidylinositol 4-kinase type 2-alpha (Homo sapiens), Q9BTU6. activity change, negative = inhibition, % at 76.9 µM. AID 1346378, 2018. 0.13% of 420,000 active. purified PI4K2A, ADP-Glo luminescence, 1 h; stronger effect = lower value; in the data active = activity change below about -50%; inconclusive = mostly about -30% to -49%
# Target sequence (Q9BTU6 whole entry, looked up): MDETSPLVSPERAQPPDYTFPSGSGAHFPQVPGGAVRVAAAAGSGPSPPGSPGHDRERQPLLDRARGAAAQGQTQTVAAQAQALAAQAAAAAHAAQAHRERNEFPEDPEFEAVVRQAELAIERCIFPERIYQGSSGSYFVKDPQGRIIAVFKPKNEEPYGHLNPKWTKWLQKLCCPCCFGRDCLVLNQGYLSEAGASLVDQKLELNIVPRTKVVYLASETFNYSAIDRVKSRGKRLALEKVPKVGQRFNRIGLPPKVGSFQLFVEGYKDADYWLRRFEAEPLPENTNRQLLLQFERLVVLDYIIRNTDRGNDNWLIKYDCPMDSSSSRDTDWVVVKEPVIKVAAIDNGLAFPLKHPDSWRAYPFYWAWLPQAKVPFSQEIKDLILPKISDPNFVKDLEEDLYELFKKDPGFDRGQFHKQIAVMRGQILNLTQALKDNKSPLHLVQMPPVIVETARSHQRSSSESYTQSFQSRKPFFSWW
#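 Compounds are screened against recombinant PI4K2A using PI as substrate and ATP, the latter dispensed at 300 microM. Reactions run one hour at ambient temperature before ADP-Glo detection; full inhibition defined by wells lacking enzyme.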
# Eya2 inh: qHTS Assay for Inhibitors of the Phosphatase Activity of Eya2; recombinant Eya2, OMFP fluorescence dephosphorylation (OMFP is methylfluorescein phosphate); Protein phosphatase EYA2 (Homo sapiens), O00167; AID 488837, 2010; Potency, µM (series often up to 76.9 µM), usual class: inhibitors; 0.006% of 330,000 active
#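 Eya2 (0.2 uM) preincubated 10 min at ambient with compound, then OMFP substrate added at 50 uM; 10 min reaction in 50 mM HEPES pH 7.5, 50 mM NaCl, 5 uM MgCl2, 0.05% BSA, 1 mM DTT. Fluorescence read at Ex 485/Em 525 nm.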
# Six1-Eya2 inh: qHTS Assay for Inhibitors of the Six1/Eya2 Interaction. AlphaScreen GST-Six1/His-Eya2 binding, biochemical; stronger effect = lower value. activity change, % (test concentration not listed). 0.56% of 360,000 active. AID 651725, 2012; in the data active = activity change below about -65%; inconclusive = mostly about -30% to -63%
#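 GST-Six1 + His-Eya2 (5X stock: 250/500 nM); Tris pH 8.0, 300 mM NaCl, 0.05% BSA, 0.02% Tween 20; GSH donor/Ni acceptor beads; 1 h 37 °C dark; AlphaScreen readout.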
# USP2a inh: qHTS Assay for Inhibitors of Ubiquitin-specific Protease USP2a Using CHOP2 as the Reporter | USP2 core, Ub-CHOP2 coupled fluorogenic reporter, 485/531 | Potency, µM (doses to about 38.3 µM), actives largely listed as inhibitors | 0.01% of 330,000 active
#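 USP2 core (10nM final) preincubated 30min RT with compound in 20mM Tris-HCl pH 8.0, 2mM CaCl2, 2mM beta-mercaptoethanol, 0.05% CHAPS; 25nM Ub-CHOP2 plus 25nM reporter substrate added, fluorescence (Ex485/Em531) read after 60min.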
# A number is an active result; 0 = inactive; ? = inconclusive; - = no result shown; [ ] = another dose, or the depositor's remark. Unless noted, calls come from the whole dose curve; as a rule, active = well fitted curve in the direction sought with a large enough effect; inconclusive = small, poorly fitted or top-dose-only effect, or another doubt; inactive = no such curve, though single readings can be large; an effect the other way counts as inactive or inconclusive.
SMILES,CtBP-E1A blk,RGS4 inhibitor,PI4K2A inh,Eya2 inh,Six1-Eya2 inh,USP2a inh
Cc1cccc(N2C(=O)N(CC(=O)C(C)(C)C)c3ccccc3S2(=O)=O)c1C,-,0,0,-,-,-
CCOC(=O)c1c(-c2ccccc2)csc1NC(=O)c1cc(-c2ccc(C)c(F)c2)on1,-,0,0,-,-,-
Oc1ccc(/C=N/n2c(-c3ccco3)csc2=Nc2cccnc2)c(O)c1,-93,0,0,0,-93,0
Nc1ccc2nc(-c3ccccn3)[nH]c2c1,-70,0,0,0,-75,0
COc1ccc(Cn2c(CNS(=O)(=O)c3ccc4c(c3)CCCC4)nc3cccnc32)cc1,-,0,0,-,-,-
O=C(N/N=C/c1ccc(OC(=O)c2ccccc2Cl)cc1)c1cc(O)cc(O)c1,-74,0,0,0,-68,0
COc1cccc(/C=N/Nc2ncnc3c2ncn3Cc2ccccc2)c1O,-87,0,0,0,-78,0
O=C(/C=C/c1ccco1)Oc1cccc2cccnc12,0,0,0,0,-79,0
COc1ccc(C(=O)C=Cc2ccc(OCc3ccccc3)c(OC)c2)cc1OC,0,-,0,-,0,-
NC(=O)c1ccccc1NC(=O)c1ccc2ccccc2c1,0,0,0,0,0,0
CC(=O)c1cccc(Nc2nc(-c3sc(C)nc3C)cs2)c1,?,0,0,0,?,0
Cc1cc(=O)oc2c3c(cc(OCC(=O)N4CCC[C@H]4C(=O)O)c12)OC(C)(C)CC3,?,0,0,0,-70.5,0
CC(=NNC(=O)c1ccncc1)c1ccccc1O,-75,0,0,-,-71,-
Cc1cc(C(=O)N/N=C/c2cc(Cl)cc([N+](=O)[O-])c2O)n[nH]1,-80.9,0,0,0,?,0
CCn1cc(C(=O)N(C)Cc2ccccc2)c(=O)c2cc(S(=O)(=O)N3CCc4ccccc4C3)ccc21,-,0,0,-,-,-
O=C(Nc1nc(-c2ccccn2)cs1)c1ccccc1-n1cnnn1,-98,0[11.4 µM],0,0,-91,0
Cc1cccc(NC(=O)CSC2=Nc3ccccc3C3=NC(CC(=O)NCc4cccs4)C(=O)N23)c1 (stereo unspecified),-,0,0,-,-,-
CC(=NNC(=O)c1ccncc1)c1ccc2ccccc2c1O,?,0,0,-,?,-
S=C(Nc1ccccc1)Nc1ccccn1,0,-,0,-,0,-
CCNC(=O)C1(C)CCCN1C(=O)c1ccc(C#N)cc1 (stereo unspecified),0,-,0,-,0,-
Clc1ccc(-c2nc3sccn3c2/C=N/OCc2ccc(Cl)c(Cl)c2)cc1,-,3µM,-,-,-,-
Oc1c(CN2CCCCC2)cc(Br)c2cccnc12,-92.3,?,0,0,-91.0,0
Cc1cc(C)c2nc(C)cc(N/N=C/c3ccc(O)cc3)c2c1,-86.0,0,0,0,?,0
Cc1ccc2nc(-c3ccccn3)c(NC3CCCC3)n2c1,-73,0,0,0,?,0
O=C(/C=C\c1ccco1)Oc1cccc2cccnc12,-74,0,0,0,-76,0
N#Cc1ccsc1NC(=O)c1ccccn1,?,0,0,0,-67.5,0
CC(=O)Nc1ccc2c(c1)C(=O)c1ccccc1C2=O,?,0,0,0,?,0
O=Cc1ccc2oc3nc4n(c(=O)c3c(=O)c2c1)CCCS4,?,?,-61.7,0,?,0
C[C@@H]1CN([C@H](C)CO)C(=O)c2cc(C#CC3CC3)cnc2O[C@H]1CN(C)S(C)(=O)=O,0,-,0,-,0,-
COc1ccc(NC(=O)c2csc3c2CCCC3)cc1,0,0,-60.7,0,0,0
